# Source: PubChem (National Center for Advancing Translational Sciences (NCATS))
# Sampled rows, rich in hits. Any-hit rate of the full collection: about 21%.
# NS1 inh = qHTS Assay for Inhibitors of Influenza NS1 Protein Function; Potency, µM (top dose mostly 46.1 µM), without a hit: at the top dose activity, positive = more growth; 270,000 compounds, 0.4% hits; calls by dose curve; also: potency is read from the fitted curve at half-maximal effect; actives are rising curves; nearly all actives have a fitted effect of over 50% in size
#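 In this qHTS, NS1 from influenza A is expressed in budding yeast, where it slows growth. Cells are switched from glucose to 2% galactose medium (pH 6.0, -URA), treated with compound, and growth recovery is read at OD600.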
# Shiga toxin inh = A qHTS for Small Molecule Inhibitors of Shiga Toxin | Vero cells, Shiga toxin protein synthesis inhibition reporter | inhibition, % at 38.7 µM | 290,000 compounds, 9.2% hits | AID 2315, 2010; in the data active = inhibition mostly above about 28%, no sharp cut-off; inactive = mostly below about 43%; also: 0% is about no effect
# Pf growth 48h = Primary qHTS for delayed death inhibitors of the malarial parasite plastid, 48 hour incubation. P. falciparum luciferase growth in erythrocytes, 48 h. Potency, µM (highest dose often 28.7 µM), for inactives: at the top dose activity change, negative = inhibition, usual class: inhibitors. 310,000 compounds, 5.9% hits; also: potency is read from the fitted curve at half-maximal effect; % is scaled to controls: 0 for no effect and ±100 for the full control effect
#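 A one-generation exposure of luciferase-tagged malaria parasites in RPMI 1640/Albumax erythrocyte culture, 37 C and 5% CO2. Inhibition is inferred from decreased luminescence after adding detection reagent.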
# Pf growth 96h = Primary qHTS for delayed death inhibitors of the malarial parasite plastid, 96 hour incubation; P. falciparum luciferase reporter growth, 96 h; Potency, µM (series often up to 28.7 µM), for inactives: at the top dose activity change, negative = inhibition, most hits filed as inhibitors; 320,000 compounds, 6.9% hits; AID 504834, 2011; also: potency is read from the fitted curve at half-maximal effect; % is scaled to controls: 0 for no effect and ±100 for the full control effect
#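 Compounds incubated with erythrocytes infected by luciferase-expressing P. falciparum (2% hematocrit, 0.05% parasitemia final) for 96 hours, 37 C in 5% CO2. Growth inhibition scored as decreased luciferase luminescence.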
# Cycloheximide cs = Cycloheximide Counterscreen for Small Molecule Inhibitors of Shiga Toxin | cell reporter, cycloheximide protein synthesis inhibition counterscreen | 300,000 compounds, 12% hits | max response, %; in the data active = max response mostly above about 13%, no sharp cut-off; inactive = mostly below about 14%; also: read at 38.3 µM for the half of the compounds with a filed dose; 0% is about no effect
# * hit, by the source's call; i = inactive; ? = inconclusive; / = no result given; + = active, no number; [ ] = dose if it differs, or a comment. Unless noted, calls follow the shape of the dose curve; as a rule, active = well fitted inhibition curve with a large enough effect; inconclusive = small, poorly fitted or top-dose-only effect, or another doubt; inactive = no such curve, though single readings can be large or run the other way.
SMILES,NS1 inh,Shiga toxin inh,Pf growth 48h,Pf growth 96h,Cycloheximide cs
CCCCC(CC)C(=O)Nc1ccc(C)c(O)c1 (centres undefined),3.5%,32.3,-1.2%,4.9%,2.9
Nc1nc(NC2CC2)c2ncn([C@H]3C=C[C@@H](CO)C3)c2n1,/,/,60.5%,45.1%,/
Cc1nn(-c2nc3ccccc3s2)c(N)c1-c1ccc(Cl)cc1,-16.5%,54.1*,36.7%,/,33.0*
Cc1ccnc(NC(=O)c2ccc3[nH]c(=O)c(=O)[nH]c3c2)c1,0.1%,-3.2,24.0%,64.2%,9.6
O=C(Nc1ccc(F)c(F)c1)c1cccnc1,-4.4%,-8.2,/,10.4µM*,1.1
O=C(c1ccco1)N1N=C(c2cccs2)CC1c1ccccc1O (centres undefined),?,-3.2,8.28µM*,?,-1.4
CCC(Cc1ccccc1)NC(=O)c1cc(S(=O)(=O)N2CCCCC2)c[nH]1 (centres undefined),-13.5%,-8.4,-19.1%,2.94µM*,1.5
COC(=O)c1coc(-c2ccc(C)cc2)c1C(=O)OC,-45.1%,66.1*,33.0%,119.8%,39.0*
COC(=O)c1ccc(C(=O)N=c2sccn2C)cc1,-7.6%,78.8*,92.6%,143.0%,40.5*
Cc1ccc(C)c(N2CCN(CCN3CCCCC3)CC2)c1,1.8%,2.2,0.1%[0.00184 µM],5.4%,-4.5
C/C=C/c1ccc(OCCOc2cc(C=O)ccc2OC)c(OC)c1,-11.4%,62.3*,155.4%,?,52.1*
COc1ccc(CN(C)CC(=O)Nc2ccc(Cl)cc2F)c(OC)c1,-4.0%,1.7,-2.1%,-5.5%,-2.7
COc1ccc(-c2ccc(-c3noc(-c4ccco4)n3)c(OC)n2)cc1,15.3%,50.9*,49.5%,-9.8%,23.1*
CCC(C(=O)Oc1c(C(C)C)cccc1C(C)C)c1ccccc1 (centres undefined),/,/,-14.0%,?,/
Cc1ccccc1OCCC(=O)N(CC(C)C)c1c(N)n(Cc2ccccc2)c(=O)[nH]c1=O,/,/,11.7µM*,?,/
COc1cc(C(=O)NCCCOC(C)C)ccc1OC1CCN(C(C)=O)CC1,6.0%,-4.1,6.9%,?,2.1
CC(=O)/C(=N/Nc1ccccc1)Sc1nnc(CCc2ccccc2)n1-c1ccccc1,3.8%,-11.3,-0.2%,-23.1%,-1.2
CCCc1[nH]c(=O)c(C#N)c2c1COC(C)(C)C2,1.3%,-11.8,/,1.65µM*,-4.4
O=C(Nn1cnc2ccccc2c1=O)c1ccccc1Cl,-3.0%,28.7,46.7%,3.0%,16.9*
COc1ccc(OC)c(/C=C2\SC(N3CCCC(C)C3)=NC2=O)c1 (centres undefined),-6.8%,24.8,?,3.8%,-2.0
CC(C)C(=O)NNC(=O)CSc1nnnn1C(C)C,6.0%,7.1,21.0%,?,-2.1
O=C(c1cc2cc([N+](=O)[O-])ccc2oc1=O)N1CCN(C2CCCCC2)CC1,4.9%,-5.9,15.5%,0.0%,-1.9
O=C(Nc1ccccc1NC(=O)c1ccco1)c1ccccc1,7.5%,-6.9,5.6%,38.4%,-13.4
Brc1cc(Br)c2nc(-c3ccc(N4CCOCC4)cc3)ccc2c1,11.6%,54.5*,78.4%,83.4%,37.5*
CCOC(=O)c1nnn(-c2nonc2N)c1-c1ccc(C)cc1,2.4%,-14.4,14.7µM*,48.1%,1.4
SMILES,NS1 inh,Shiga toxin inh,Pf growth 48h,Pf growth 96h,Cycloheximide cs
CC(Cc1ccccc1)N1C(=O)c2ccccc2C1=O (centres undefined),-8.6%,49.0*,2.1%,-4.1%,21.8*
CCCCC(=O)Nc1cccc(NC(=O)CC)c1,2.2%,-4.6,11.2%,-9.0%,1.8
COCCCNC(=O)CSC1=Nc2ccccc2C2=NC(Cc3c[nH]c4ccccc34)C(=O)N12 (centres undefined),2.9%,2.2,4.5%,5.22µM*,7.5
O=C1CCCC2=C1C(c1ccccc1)CC(=O)N2c1ccccc1 (centres undefined),8.0%,6.7,-12.9%,13.1µM*,-3.5
COc1ccccc1C(=O)Oc1ccccc1C(=O)Nc1ccccc1,-7.6%,51.9*,1.3%,?,22.8*
O=C(Cn1ncc2c(=O)oc3ccccc3c21)N1CCC(N2CCCCC2)CC1,-2.5%,17.6,16.8%,11.7µM*,-5.0
CCOc1ccc(-c2nnc(SCc3nc4ccccc4[nH]3)n2N)cc1,17.8%,82.0,?,/,42.2*
Cc1cccc(NC(=O)Cn2c(C)c(C#N)c3ccccc32)c1C,-5.9%,-4.5,2.08µM*,/,-2.9
C/C(=N\O)C1(C)N(O)C(C)(C)C(c2ccco2)=[N+]1[O-] (centres undefined),6.5%,-12.5,-2.1%,-11.6%,-8.0
CCOC(=O)C1CCCN(CC(=O)Nc2nc(-c3ccccc3)cs2)C1 (centres undefined),-54.5%,/,?,0.0%,-4.1
NC(=O)c1sc2nc3c(cc2c1N)CCCCCC3,-0.7%,52.5*,101.9%,56.0%,31.1*
CCc1ccc(NC(=S)N(CCCN2CCOCC2)Cc2ccccn2)cc1,7.8%,31.4*,16.3%,-5.0%,39.2*
N=c1n(CCN2CCOCC2)c2ccccc2n1Cc1ccccc1Br,-13.5%,-6.0,?,-23.0%,-2.5
CC[C@H](C)[C@H](NC(=O)c1ccccc1)C(=O)Nc1ccc(S(=O)(=O)Nc2cc(C)nc(C)n2)cc1,-3.0%,10.6,-20.8%,?,-2.8
Cc1cc(OCC(=O)Nc2cccc(S(=O)(=O)N3CCCC3)c2)ccc1Cl,/,/,-7.9%,-20.8%,/
O=C1N(Cc2cccnc2)C[C@@H]2C[C@@H](c3ccc4nsnc4c3)N3CCC[C@@]123,4.3%,-2.4,?,?,-1.2
COCCCn1c(=NC(=O)c2ccncc2)c(C#N)cc2c(=O)n3cccc(C)c3nc21,14.0%,-10.3,2.94µM*,3.3%,2.2
CC(=O)Nc1ccc(NC(=O)[C@@H](NC(=O)c2ccccc2F)C(C)C)cc1,-1.3%,9.8,8.1%,0.9%,-1.0
C=CCn1cccc(C(=O)Nc2cc(OC)cc(OC)c2)c1=O,/,19.6,24.2%,-0.6%,25.6*
O=C(/C=C/c1c(F)cccc1Cl)Nc1cccnc1,-79.3%,/,5.6%,?,39.3*
Cc1ccc(C(C(=O)NC(C)(C)C)N(Cc2cccnc2)C(=O)C(=O)NC2CCCCC2)o1 (centres undefined),/,19.5,?,-4.4%,-0.9
C=CCC1(NCc2ccco2)CCN(CC)CC1,/,-2.9,-3.0%,?,-2.4
CCC(C)N1CCC2(CC1)N=c1c(c3c4c5c(C)c(O)c3c(O)c1=NC(=O)C(C)=CC=C[C@H](C)[C@H](O)[C@@H](C)[C@@H](O)[C@@H](C)[C@H](OC(C)=O)[C@H](C)[C@@H](OC)C=CO[C@@](C)(O5)C4=O)N2 (some centres undefined),/,/,9.28µM*,?,/
S=C(NCC1CCCO1)NC1CC1 (centres undefined),0.9%,17.2,5.2%,?,-4.2
O=[N+]([O-])c1cc(C(F)(F)F)ccc1NCCc1c[nH]c2ccccc12,13.3%,53.8*,-6.9%,9.8%,10.4*
O=C(NCCCN1CCOCC1)C(=O)N/N=C/c1ccc2c(c1)OCO2,1.5%,-5.8,8.0%,-1.0%,-0.7
O=C(Cc1cccs1)NCc1cccc(Cl)c1,0.3%,88.7*,78.9%,7.9%,41.3*
COc1ccc(CNc2nc3ccccc3n2Cc2ccc(C)cc2)cc1OC,-14.6%,-2.4,?,?,-3.9
C/C(=N\NC(=S)NCc1ccccc1)c1cccc(Br)c1,-4.0%,67.8*,-9.4%,0.0%,49.1*
